In PubChem BioAssay (NCI):
The panel holds about 83,000 compounds, 20% with a hit somewhere; the sample as a whole holds those more often.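 How to read the values: 0–100, growth inhibition (40 = 60% inhibited); 0, no net growth; -100 to 0, cell death (-40 = 40% of starting cells died; -100 = all dead).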 Calls of active or inactive are those of the source. How the source made its calls: active means growth percent below 10; inactive means the rest.

Tests used:
Assay in all cases: NCI-60 one-dose screen, 48 h (100 = growth as untreated, 0 = no growth, -100 = all killed)
Settings in all cases: 10 µM unless noted
HCT-15 colon = tested on: HCT-15 colon
HT29 colon = tested on: HT29 colon
SNB-75 CNS = tested on: SNB-75 CNS
SNB-19 CNS = tested on: SNB-19 CNS
U251 CNS = tested on: U251 CNS
PC-3 prostate = tested on: PC-3 prostate
SK-MEL-5 melanoma = tested on: SK-MEL-5 melanoma
UACC-62 melanoma = tested on: UACC-62 melanoma
LOX IMVI melanoma = tested on: LOX IMVI melanoma
SK-MEL-28 melanoma = tested on: SK-MEL-28 melanoma
SK-MEL-2 melanoma = tested on: SK-MEL-2 melanoma
EKVX NSCLC = tested on: EKVX NSCLC
SN12C renal = tested on: SN12C renal
UO-31 renal = tested on: UO-31 renal
TK-10 renal = tested on: TK-10 renal
ACHN renal = tested on: ACHN renal
CAKI-1 renal = tested on: CAKI-1 renal
A498 renal = tested on: A498 renal
CCRF-CEM leukemia = tested on: CCRF-CEM leukemia
MOLT-4 leukemia = tested on: MOLT-4 leukemia

Measured: growth

Cn1cc(-c2cc3ncnc(Nc4ccc(CC(=O)Nc5cc(C(C)(C)C)on5)cc4)c3s2)cn1
active: CAKI-1 renal 9.29% | A498 renal -18.6%
inactive: HCT-15 colon 18.6% | HT29 colon 27.4% | SNB-75 CNS 54% | SNB-19 CNS 86.1% | U251 CNS 54.2% | PC-3 prostate 47% | SK-MEL-5 melanoma 52.1% | UACC-62 melanoma 30% | LOX IMVI melanoma 25.8% | SK-MEL-28 melanoma 44% | SK-MEL-2 melanoma 14% | EKVX NSCLC 60.2% | SN12C renal 15.4% | UO-31 renal 11% | TK-10 renal 17.8% | ACHN renal 14.1% | CCRF-CEM leukemia 10.8% | MOLT-4 leukemia 17.4%

CSc1ccc2c(c1)c(CCN)c(C)n2Cc1ccc(Cl)c(Cl)c1
active: HCT-15 colon -91.3% | HT29 colon -82.9% | SNB-75 CNS -84.3% | SNB-19 CNS -75% | U251 CNS -87.3% | PC-3 prostate -90% | SK-MEL-5 melanoma -95.1% | UACC-62 melanoma -89.6% | LOX IMVI melanoma -89.7% | SK-MEL-28 melanoma -65.6% | SK-MEL-2 melanoma -66.1% | EKVX NSCLC -86.7% | SN12C renal -80.2% | UO-31 renal -91% | TK-10 renal -80.4% | ACHN renal -85.5% | CAKI-1 renal -92.5% | A498 renal -91.8% | CCRF-CEM leukemia -56.2% | MOLT-4 leukemia -64.6%

Cc1ccc(S(=O)(=O)Oc2ccc(NC(=O)c3ccc(Cl)cc3)cc2)cc1
inactive: HCT-15 colon 88.8% | HT29 colon 94.9% | SNB-75 CNS 98.7% | SNB-19 CNS 94.2% | U251 CNS 97.1% | PC-3 prostate 93.2% | SK-MEL-5 melanoma 99.9% | UACC-62 melanoma 95.8% | LOX IMVI melanoma 95.1% | SK-MEL-28 melanoma 108% | SK-MEL-2 melanoma 99.8% | EKVX NSCLC 91.3% | SN12C renal 96.1% | UO-31 renal 91.6% | TK-10 renal 92.5% | ACHN renal 102% | CAKI-1 renal 100% | A498 renal 93.9% | CCRF-CEM leukemia 104% | MOLT-4 leukemia 104%

CCCCNc1nc(NN2C(=O)c3cccc4cccc(c34)C2=O)nc(-n2cnc3ccccc32)n1
inactive: HCT-15 colon 85.2% | HT29 colon 98% | SNB-75 CNS 85.8% | SNB-19 CNS 86.9% | U251 CNS 69.3% | PC-3 prostate 77.4% | SK-MEL-5 melanoma 75.6% | UACC-62 melanoma 88.3% | LOX IMVI melanoma 87.4% | SK-MEL-28 melanoma 94.1% | SK-MEL-2 melanoma 99% | EKVX NSCLC 71.8% | SN12C renal 90.5% | UO-31 renal 44.1% | TK-10 renal 100% | ACHN renal 81.3% | CAKI-1 renal 75.6% | A498 renal 35.9% | CCRF-CEM leukemia 96.3% | MOLT-4 leukemia 77.4%

O=c1c2cc(F)cc(Cl)c2sc2c(NCCCNCCO)nc3ccccc3c12
inactive: HCT-15 colon 77.3% | SNB-75 CNS 74.6% | SNB-19 CNS 88.1% | U251 CNS 75.8% | PC-3 prostate 82.7% | SK-MEL-5 melanoma 98.9% | UACC-62 melanoma 99.9% | LOX IMVI melanoma 66% | SK-MEL-28 melanoma 108% | SK-MEL-2 melanoma 107% | EKVX NSCLC 88.2% | SN12C renal 83.4% | UO-31 renal 59.8% | TK-10 renal 100% | ACHN renal 83.8% | CAKI-1 renal 71.2% | A498 renal 56.2% | CCRF-CEM leukemia 15.8% | MOLT-4 leukemia 60.6%
active: HT29 colon 3.35%

CCOC(=O)c1cn2ncnc(Oc3ccc(NC(=O)NCCN4CCOCC4)c(Cl)c3)c2c1C
inactive: HCT-15 colon 96.3% | HT29 colon 104% | SNB-75 CNS 76.8% | SNB-19 CNS 95.1% | U251 CNS 98.4% | PC-3 prostate 91.2% | SK-MEL-5 melanoma 98.5% | UACC-62 melanoma 97.6% | LOX IMVI melanoma 99.7% | SK-MEL-28 melanoma 97.1% | SK-MEL-2 melanoma 113% | EKVX NSCLC 96.3% | SN12C renal 95.8% | UO-31 renal 80.8% | TK-10 renal 98% | ACHN renal 99.5% | CAKI-1 renal 87.7% | A498 renal 85.2% | CCRF-CEM leukemia 96.6% | MOLT-4 leukemia 106%

CCC(=O)Nc1ccc(-c2nc(-c3cccc(OC)c3)c(-c3ccnc(Br)c3)[nH]2)cc1
inactive: HCT-15 colon 21.5% | HT29 colon 54.7% | SNB-75 CNS 15.9% | SNB-19 CNS 67.8% | U251 CNS 53.4% | PC-3 prostate 39.4% | SK-MEL-5 melanoma 47.8% | UACC-62 melanoma 48.8% | LOX IMVI melanoma 43.3% | SK-MEL-28 melanoma 66% | SK-MEL-2 melanoma 70.2% | EKVX NSCLC 64.6% | SN12C renal 68.3% | UO-31 renal 53.9% | TK-10 renal 90.4% | ACHN renal 60.3% | CAKI-1 renal 57.1% | A498 renal 50.5% | CCRF-CEM leukemia 37.1% | MOLT-4 leukemia 44.6%

O=c1c2cc(F)ccc2sc2c(N3CCNCC3)nc3ccc(F)cc3c12
active: HCT-15 colon -66.4% | HT29 colon -41.2% | U251 CNS -56.2% | UACC-62 melanoma 0.994% | LOX IMVI melanoma -98.5% | ACHN renal -41.6% | CAKI-1 renal -96.9% | CCRF-CEM leukemia -12.1% | MOLT-4 leukemia -36.5%
inactive: SNB-75 CNS 53.9% | SNB-19 CNS 57% | PC-3 prostate 32% | SK-MEL-5 melanoma 81.5% | SK-MEL-28 melanoma 27.9% | SK-MEL-2 melanoma 90.5% | EKVX NSCLC 66.4% | SN12C renal 54.2% | UO-31 renal 31.8% | TK-10 renal 26.6% | A498 renal 45.5%

COc1cc(Nc2cn[nH]c2-c2ccc(Cl)cc2)cc(OC)c1OC
inactive: HCT-15 colon 35.9% | HT29 colon 15% | SNB-19 CNS 56% | U251 CNS 35.3% | PC-3 prostate 56.4% | SK-MEL-5 melanoma 39.1% | UACC-62 melanoma 23.2% | LOX IMVI melanoma 41.6% | SK-MEL-28 melanoma 46.2% | SK-MEL-2 melanoma 32.4% | EKVX NSCLC 62.7% | SN12C renal 52.5% | UO-31 renal 32.3% | TK-10 renal 67% | ACHN renal 71.1% | CAKI-1 renal 59.9% | A498 renal 43.3% | CCRF-CEM leukemia 24.3% | MOLT-4 leukemia 19.7%
active: SNB-75 CNS -9.76%

COc1ccc(-c2nn(C(=O)c3cc(OC)c(OC)c(OC)c3)c3cc(N)ccc23)cc1
inactive: SNB-75 CNS 39.6% | SNB-19 CNS 34% | U251 CNS 12.3% | PC-3 prostate 25.8% | UACC-62 melanoma 42.5% | LOX IMVI melanoma 26.3% | SK-MEL-28 melanoma 45.1% | SK-MEL-2 melanoma 55.8% | EKVX NSCLC 30.8% | SN12C renal 22.9% | UO-31 renal 23.7% | TK-10 renal 60.8% | ACHN renal 11.4% | CAKI-1 renal 46.2% | CCRF-CEM leukemia 17% | MOLT-4 leukemia 13.7%
active: HCT-15 colon 4.67% | HT29 colon 0.136% | SK-MEL-5 melanoma -15.8% | A498 renal -8.28%

CCc1cccc2c3c(sc12)C(c1ccc(F)cc1)C(C#N)=C(N)O3 (stereo not given)
active: A498 renal 7.3%
inactive: HCT-15 colon 14.5% | HT29 colon 12.7% | SNB-75 CNS 24.1% | SNB-19 CNS 39.8% | U251 CNS 29.2% | PC-3 prostate 20.4% | SK-MEL-5 melanoma 27.4% | UACC-62 melanoma 39% | LOX IMVI melanoma 14.6% | SK-MEL-28 melanoma 60.5% | SK-MEL-2 melanoma 57% | EKVX NSCLC 51% | SN12C renal 32.7% | UO-31 renal 48.9% | TK-10 renal 77.8% | ACHN renal 30.1% | CAKI-1 renal 14.5% | CCRF-CEM leukemia 15.1% | MOLT-4 leukemia 17.3%

O=CN(SSN(C=O)C1CCCCC1)C1CCCCC1
inactive: HCT-15 colon 109% | HT29 colon 108% | SNB-75 CNS 109% | SNB-19 CNS 99.9% | U251 CNS 109% | PC-3 prostate 103% | SK-MEL-5 melanoma 119% | UACC-62 melanoma 85.5% | LOX IMVI melanoma 96.8% | SK-MEL-28 melanoma 116% | SK-MEL-2 melanoma 111% | EKVX NSCLC 95.3% | SN12C renal 99.7% | UO-31 renal 60.6% | TK-10 renal 106% | ACHN renal 105% | CAKI-1 renal 101% | A498 renal 116% | CCRF-CEM leukemia 111% | MOLT-4 leukemia 65.2%

CC1CN(C2CCCCC2)C(=S)N(c2ccccc2)C1=O (stereo not given)
inactive: HCT-15 colon 103% | HT29 colon 111% | SNB-75 CNS 92.1% | SNB-19 CNS 101% | U251 CNS 105% | PC-3 prostate 90.1% | SK-MEL-5 melanoma 104% | UACC-62 melanoma 105% | LOX IMVI melanoma 105% | SK-MEL-28 melanoma 114% | SK-MEL-2 melanoma 122% | EKVX NSCLC 101% | SN12C renal 111% | UO-31 renal 97.7% | TK-10 renal 116% | ACHN renal 110% | CAKI-1 renal 97.9% | A498 renal 95.4% | CCRF-CEM leukemia 93.8% | MOLT-4 leukemia 70.4%

CSc1ncccc1C(=O)OCC(=O)Nc1oc(C)c2c(C)n[nH]c(=O)c12
inactive: HCT-15 colon 103% | HT29 colon 116% | SNB-75 CNS 85.3% | SNB-19 CNS 101% | U251 CNS 102% | PC-3 prostate 84.8% | SK-MEL-5 melanoma 103% | UACC-62 melanoma 94.4% | LOX IMVI melanoma 94.5% | SK-MEL-28 melanoma 109% | SK-MEL-2 melanoma 92.5% | EKVX NSCLC 71% | SN12C renal 103% | UO-31 renal 91.7% | TK-10 renal 102% | ACHN renal 106% | CAKI-1 renal 112% | A498 renal 116% | CCRF-CEM leukemia 79% | MOLT-4 leukemia 99.4%

COc1ccc(C(=O)C(C)C)c2ccccc12
inactive: HCT-15 colon 99.6% | HT29 colon 106% | SNB-75 CNS 115% | SNB-19 CNS 108% | U251 CNS 110% | PC-3 prostate 93.4% | SK-MEL-5 melanoma 109% | UACC-62 melanoma 106% | LOX IMVI melanoma 96.4% | SK-MEL-28 melanoma 126% | SK-MEL-2 melanoma 97.9% | EKVX NSCLC 94.7% | SN12C renal 109% | UO-31 renal 90.8% | TK-10 renal 90.5% | ACHN renal 100% | CAKI-1 renal 97.9% | A498 renal 99% | MOLT-4 leukemia 97.2%
active: CCRF-CEM leukemia -25.6%
